Among the data in PubChem BioAssay are composite z-score and z-score values, retold here.

Where “and” joins values, the source holds several entries; their conditions need not be identical. Identical values can stand only once.

The test system of one assay is XIP peptide (Xip251-270). Briefly: small-molecule binders of XIP peptide, primary screen, biochemical, small-molecule microarray, fluorescence 635/667 nm, 0.5 µg/mL protein (AID 1183). The note with it: small-molecule microarray binding, fluorescence 635 nm; higher = more signal.
Take `C=CCN(CCCCC)C(=O)C1N(c2c(Cl)cccc2CO)C(=O)C2C(C(=O)O)C3C=CC21O3` (centres undefined): the composite z-score was -0.416 and -1.42.
As to `C=CCN(CCCC)C(=O)C(c1cccs1)N(C(=O)/C=C\C(=O)O)c1c(Cl)cccc1CO` (centres undefined), the composite z-score was -1.64 and 0.45.
On to `CC(C)[Si]1(C(C)C)OCc2cc(C3CC3)nc(CCc3ccccc3)c21`, for which the composite z-score is -0.663 and -0.481.
`C[C@@]1([C@@H](NC(=O)Cc2ccccc2)c2ccc(-c3ccccc3)cc2)C[C@H]1C1CCCCC1`: the composite z-score is 0.0261 and -0.867 and 0.444.

System in the next assay: not listed separately
In words: Plasmodium falciparum growth inhibition, primary screen, strain 3D7, DAPI fluorescence, 100 nL (AID 1184).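 Also: parasites grown inside human red blood cells in medium with human serum.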 The note with it: P. falciparum 3D7 growth, 3 d, higher = more signal.
With `C=CCN(C(=O)C(c1cccs1)N(CCOCCO)C(=O)/C=C\C(=O)O)c1ccc(OC)cc1` (centres undefined), the z-score is -0.305 and 0.0058.
Turning to `C=CCN1C(=O)[C@]2(O[C@H](CCn3cc(CCO)nn3)[C@@H]([Si](C)(C)c3ccc(OC)cc3)[C@@H]2C)c2cc(N3C(=O)c4cccc5cccc3c45)ccc21`, the z-score was -2.67 and -2.76.
On the same count and under the same terms, with `C=CCN(Cc1ccccc1)C(=O)C(c1cccs1)N(C(=O)/C=C\C(=O)O)c1ccc(CCO)cc1` (centres undefined) the figure was -0.0763 and 0.331.
As for `C=CCN(C(=O)C1N(CCOCCO)C(=O)C2C(C(=O)O)C3C=CC21O3)C(C)(C)C` (centres undefined), the z-score was -0.283 and -0.145.
For `C=CC[C@H](O)c1ccc(OCCO)cc1`, the z-score was -0.597 and 1.72.
As to `C=CCN(CCCC)C(=O)C(c1cccs1)N(CCOCCO)C(=O)/C=C\C(=O)O` (centres undefined), the z-score is 0.329 and -0.0611.
Turning to `C=CCN(CCCC)C(=O)C(c1cccs1)N(C(=O)/C=C\C(=O)O)c1ccc(CCO)cc1` (centres undefined), the z-score is 0.28 and 0.445.
Turning to `C=CCN(Cc1ccccc1)C(=O)C1N(CCCCCCO)C(=O)C2C(C(=O)O)C3C=CC21O3` (centres undefined), the z-score is 0.865 and 1.05.
As for `C[N+](C)(C)CCCCCCNC(=O)[C@@H]1C[C@@H]2C(=O)N[C@@H](CCCC[N+](C)(C)C)C(=O)N2[C@@H]1c1ccc(O)cc1`, the z-score was 0.202 and -0.0272.
On the same count and under the same terms, with `C=CCN(Cc1ccccc1)C(=O)C(c1cccs1)N(C(=O)/C=C\C(=O)O)c1c(Cl)cccc1CO` (centres undefined) the figure was -0.82 and -0.106; with `CC(C)OC(=O)C=C1C[C@@H](c2ccccc2)O[C@@H](c2ccccc2)O1`, -0.129 and 0.276.
`CCOC(=O)c1ccc(NC(=O)O[C@H]2[C@H](OC(=O)Nc3ccccc3)[C@@H](OC(=O)Nc3ccccc3)[C@@H](OC)O[C@@H]2CO)cc1`: the z-score is -1.89 and -2.47.
Take `CC(C)OC(=O)C=C1C[C@@H](c2cccc(C(F)(F)F)c2)O[C@@H](c2cccc(C(F)(F)F)c2)O1`: the z-score is 0.15 and -0.473.
The same measure, in the same setting: with `C=CCN(Cc1ccccc1)C(=O)C1N(c2ccc(CCO)cc2)C(=O)C2C(C(=O)O)C3C=CC21O3` (centres undefined) the figure was -1.34 and -0.544; with `C[N+](C)(C)CCCCNC(=O)[C@H]1C[C@H]2C(=O)N[C@@H](CCCC[N+](C)(C)C)C(=O)N2[C@H]1c1cccc(OCCO)c1`, 0.211 and -0.244.
The same measure, in the same setting: with `C=C[C@H](OC)[C@@H](O)c1ccc(O)c(F)c1` the figure was 1.66 and 0.778; with `C=C[C@@H](OC)[C@H](O)c1ccc(O)c(F)c1`, 0.295 and 0.636.
Still for that read-out and setting: with `C=C[C@H](C)[C@@H](O)c1ccc(OCCO)cc1` the figure was 0.394 and 0.709.
As for `C=CCN(CCCCC)C(=O)C(c1cccs1)N(CCOCCO)C(=O)/C=C\C(=O)O` (centres undefined), the z-score was -0.102 and -0.0618.
As for `C=CCN(C(=O)C(c1cccs1)N(CCOCCO)C(=O)/C=C\C(=O)O)C(C)(C)C` (centres undefined), the z-score was 0.0905 and 0.921.
As for `C=CCN(CCCCC)C(=O)C1N(CCCCCCO)C(=O)C2C(C(=O)O)C3C=CC21O3` (centres undefined), the z-score is 2.33 and 1.76.
On to `C=CCN(CCCC)C(=O)C1N(c2ccc(CCO)cc2)C(=O)C2C(C(=O)O)C3C=CC21O3` (centres undefined), for which the z-score was 0.224 and -1.45.
On to `C=CCN(CCCCC)C(=O)C(c1cccs1)N(C(=O)/C=C\C(=O)O)c1c(Cl)cccc1CO` (centres undefined), for which the z-score was 0.114 and -0.445.
As to `C=CC[C@@H](O)c1ccc(O)c(F)c1`, the z-score is 0.408 and -0.881.
`C=C[C@@H](C)[C@H](O)c1ccc(O)c2ccccc12`: the z-score was -0.559 and 0.666.
On the same count and under the same terms, next, `CC(C)[Si]1(C(C)C)OCc2cc(CCCc3cc4c(c(CCc5ccccc5)n3)[Si](C(C)C)(C(C)C)OC4)nc(CCc3ccccc3)c21`: 0.0742 and 1.55; `C[N+](C)(C)CCCCNC(=O)[C@H]1C[C@H]2C(=O)N[C@@H](CCCC[N+](C)(C)C)C(=O)N2[C@H]1c1ccc(O)cc1`: 0.952 and -1.12; `C=CCN(C(=O)C(c1cccs1)N(C(=O)/C=C\C(=O)O)c1ccc(CCO)cc1)c1ccc(OC)cc1` (centres undefined): -0.142 and -0.395.
As to `C[N+](C)(C)CCCCCCNC(=O)[C@H]1C[C@H]2C(=O)N[C@@H](CCCC[N+](C)(C)C)C(=O)N2[C@H]1c1cccc(OCCO)c1`, the z-score was 0.11 and 0.17.
Turning to `CCOC(=O)[C@@H]1CC2O[C@]23C[C@@H]1C(=O)N1CCC[C@@H]1[C@H]3O[Si](C)(C)C(C)(C)C` (some centres undefined), the z-score is -0.662 and 1.63.
`C[N+](C)(C)CCCCCCNC(=O)[C@H]1C[C@H]2C(=O)N[C@@H](CCCC[N+](C)(C)C)C(=O)N2[C@H]1c1ccc(O)cc1`: the z-score is -1.28 and 0.581.
`C=CCN(CCCCC)C(=O)C1N(c2ccc(CCO)cc2)C(=O)C2C(C(=O)O)C3C=CC21O3` (centres undefined): the z-score is 0.062 and -0.336.
Take `C=C[C@@H](C)[C@@H](O)c1ccc(O)c2ccccc12`: the z-score was 1.31 and -0.772.
Take `C=CCN(CCCCC)C(=O)C(c1cccs1)N(C(=O)/C=C\C(=O)O)c1ccc(CCO)cc1` (centres undefined): the z-score was 0.653 and 0.454.
For `C#CCN1C(/C=C/c2ccccc2)C(=O)OC[C@H]1c1ccccc1` (some centres undefined), the z-score was -2.32 and -1.18.
With `C[N+](C)(C)CCCCNC(=O)[C@@H]1C[C@@H]2C(=O)N[C@@H](CCCC[N+](C)(C)C)C(=O)N2[C@@H]1c1cccc(OCCO)c1`, the z-score is -0.0982 and -0.462.
Take `C=CCN(CCCCC)C(=O)C1N(c2c(Cl)cccc2CO)C(=O)C2C(C(=O)O)C3C=CC21O3` (centres undefined): the z-score is -1.2 and -1.04.
As to `C=CCN(CCCC)C(=O)C(c1cccs1)N(C(=O)/C=C\C(=O)O)c1c(Cl)cccc1CO` (centres undefined), the z-score was -0.486 and -0.375.
Consider `CC(C)[Si]1(C(C)C)OCc2cc(C3CC3)nc(CCc3ccccc3)c21`, for which the z-score was -0.541 and 0.653.
Consider `C[C@@]1([C@@H](NC(=O)Cc2ccccc2)c2ccc(-c3ccccc3)cc2)C[C@H]1C1CCCCC1`, for which the z-score was -1.3 and -0.345 and -1.39.
